# Assay results taken from the supplement of paper PMC10849652.
# About 7,900 targets were measured; listed, in parts, are those with a hit and a random draw of the rest. About 0.6% of all pairs of compound and target were hits.
# Compound: CC1=C(SC2=C1C(=N[C@H](C3=NN=C(N32)C)CC(=O)N)C4=CC=C(C=C4)Cl)C
# Assay: log2 fold change, soluble protein after heating vs DMSO (PISA); higher = thermal stabilisation; K562 cells, 10 uM, 30 min; active = over 0.2 and 3.5 SD of the protein, either way, in both replicates (recomputed)
# Summary of the method: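 K562 cells at 2×10^6 cells/mL were given 10 μM compound for 30 min. Aliquots then went through 3 min of heating across 48°C-58°C, were pooled, and were extracted in PBS with 0.5% NP-40 at 4°C, and the supernatant after 21,000xg for 90 min was quantified by TMTpro 16plex LC-MS/MS with channel sums equalised. Thermal stability relative to control samples, from duplicates, is given as log2 fold change.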
# Sequence of UniProt P51151 (P51151 whole entry, looked up): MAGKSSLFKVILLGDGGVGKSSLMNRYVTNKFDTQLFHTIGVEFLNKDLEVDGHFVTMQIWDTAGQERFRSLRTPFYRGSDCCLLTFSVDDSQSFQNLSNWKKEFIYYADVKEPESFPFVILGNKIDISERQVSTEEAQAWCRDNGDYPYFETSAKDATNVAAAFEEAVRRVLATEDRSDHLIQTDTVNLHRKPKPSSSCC
# Sequence of UniProt Q96EE3 (Q96EE3 whole entry, looked up): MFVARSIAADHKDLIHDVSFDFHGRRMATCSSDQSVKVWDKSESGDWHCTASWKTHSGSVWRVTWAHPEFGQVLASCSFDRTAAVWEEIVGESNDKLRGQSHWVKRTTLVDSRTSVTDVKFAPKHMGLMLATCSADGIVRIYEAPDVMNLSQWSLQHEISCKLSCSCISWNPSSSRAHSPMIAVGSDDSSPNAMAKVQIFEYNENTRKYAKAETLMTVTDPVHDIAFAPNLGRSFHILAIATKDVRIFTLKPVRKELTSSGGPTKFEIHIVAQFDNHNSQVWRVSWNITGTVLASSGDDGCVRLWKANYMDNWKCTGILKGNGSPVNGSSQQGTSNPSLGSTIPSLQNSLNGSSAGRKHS
# Sequence of UniProt O43818 (O43818 whole entry, looked up): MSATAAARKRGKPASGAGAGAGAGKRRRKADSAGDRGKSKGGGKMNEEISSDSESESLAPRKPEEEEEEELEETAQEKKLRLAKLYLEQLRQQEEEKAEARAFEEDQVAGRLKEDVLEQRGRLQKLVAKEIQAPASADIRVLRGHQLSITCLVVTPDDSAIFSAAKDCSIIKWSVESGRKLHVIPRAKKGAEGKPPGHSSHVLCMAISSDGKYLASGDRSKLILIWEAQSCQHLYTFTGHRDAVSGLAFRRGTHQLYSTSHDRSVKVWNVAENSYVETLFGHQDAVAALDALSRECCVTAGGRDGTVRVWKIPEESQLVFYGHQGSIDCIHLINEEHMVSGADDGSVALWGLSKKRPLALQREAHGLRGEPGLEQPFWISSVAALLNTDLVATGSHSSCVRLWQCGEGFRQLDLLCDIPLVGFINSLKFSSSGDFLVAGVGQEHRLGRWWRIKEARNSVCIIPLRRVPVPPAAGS
# Sequence of UniProt Q8WZA2 (Q8WZA2 whole entry, looked up): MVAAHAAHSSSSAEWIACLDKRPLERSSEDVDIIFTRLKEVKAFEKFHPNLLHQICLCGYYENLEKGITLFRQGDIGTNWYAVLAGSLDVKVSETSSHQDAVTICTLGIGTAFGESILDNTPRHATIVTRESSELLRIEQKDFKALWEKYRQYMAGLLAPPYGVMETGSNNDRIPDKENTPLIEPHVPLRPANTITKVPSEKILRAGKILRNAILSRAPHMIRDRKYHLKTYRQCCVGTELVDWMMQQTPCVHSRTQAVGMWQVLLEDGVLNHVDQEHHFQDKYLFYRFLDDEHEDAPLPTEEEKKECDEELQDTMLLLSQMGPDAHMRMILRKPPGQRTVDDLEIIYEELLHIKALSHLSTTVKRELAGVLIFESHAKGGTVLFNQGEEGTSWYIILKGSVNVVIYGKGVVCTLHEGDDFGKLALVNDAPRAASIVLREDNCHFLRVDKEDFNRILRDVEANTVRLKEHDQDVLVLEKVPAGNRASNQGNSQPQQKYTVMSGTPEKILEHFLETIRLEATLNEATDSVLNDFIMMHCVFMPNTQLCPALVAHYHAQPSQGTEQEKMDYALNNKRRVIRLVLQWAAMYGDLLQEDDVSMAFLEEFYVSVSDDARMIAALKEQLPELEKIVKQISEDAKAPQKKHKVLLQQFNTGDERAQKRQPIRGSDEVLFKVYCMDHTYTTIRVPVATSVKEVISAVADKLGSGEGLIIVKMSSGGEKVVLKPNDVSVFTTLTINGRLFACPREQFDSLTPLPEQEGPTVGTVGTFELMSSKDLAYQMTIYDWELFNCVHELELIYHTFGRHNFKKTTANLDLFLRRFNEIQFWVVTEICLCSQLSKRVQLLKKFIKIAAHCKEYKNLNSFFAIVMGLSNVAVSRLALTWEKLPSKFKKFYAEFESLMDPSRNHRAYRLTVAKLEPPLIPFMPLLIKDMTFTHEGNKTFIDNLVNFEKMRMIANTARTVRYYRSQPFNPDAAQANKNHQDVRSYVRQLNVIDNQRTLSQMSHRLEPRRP
# Sequence of UniProt Q8WXD2 (Q8WXD2 whole entry, looked up): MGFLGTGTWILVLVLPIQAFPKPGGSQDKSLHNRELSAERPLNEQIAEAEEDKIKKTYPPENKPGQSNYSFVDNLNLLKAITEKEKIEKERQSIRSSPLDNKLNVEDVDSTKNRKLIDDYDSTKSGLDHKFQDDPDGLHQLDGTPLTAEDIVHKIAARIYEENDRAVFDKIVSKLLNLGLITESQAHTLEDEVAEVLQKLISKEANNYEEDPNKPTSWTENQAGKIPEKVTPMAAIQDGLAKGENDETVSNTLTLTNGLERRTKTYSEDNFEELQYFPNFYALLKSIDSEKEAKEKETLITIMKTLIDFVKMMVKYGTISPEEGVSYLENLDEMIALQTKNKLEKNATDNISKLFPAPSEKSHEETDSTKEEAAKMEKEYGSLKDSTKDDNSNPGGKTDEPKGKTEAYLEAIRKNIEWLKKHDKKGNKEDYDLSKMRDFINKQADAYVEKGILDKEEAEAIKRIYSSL
# Sequence of UniProt Q6NUM9 (Q6NUM9 whole entry, looked up): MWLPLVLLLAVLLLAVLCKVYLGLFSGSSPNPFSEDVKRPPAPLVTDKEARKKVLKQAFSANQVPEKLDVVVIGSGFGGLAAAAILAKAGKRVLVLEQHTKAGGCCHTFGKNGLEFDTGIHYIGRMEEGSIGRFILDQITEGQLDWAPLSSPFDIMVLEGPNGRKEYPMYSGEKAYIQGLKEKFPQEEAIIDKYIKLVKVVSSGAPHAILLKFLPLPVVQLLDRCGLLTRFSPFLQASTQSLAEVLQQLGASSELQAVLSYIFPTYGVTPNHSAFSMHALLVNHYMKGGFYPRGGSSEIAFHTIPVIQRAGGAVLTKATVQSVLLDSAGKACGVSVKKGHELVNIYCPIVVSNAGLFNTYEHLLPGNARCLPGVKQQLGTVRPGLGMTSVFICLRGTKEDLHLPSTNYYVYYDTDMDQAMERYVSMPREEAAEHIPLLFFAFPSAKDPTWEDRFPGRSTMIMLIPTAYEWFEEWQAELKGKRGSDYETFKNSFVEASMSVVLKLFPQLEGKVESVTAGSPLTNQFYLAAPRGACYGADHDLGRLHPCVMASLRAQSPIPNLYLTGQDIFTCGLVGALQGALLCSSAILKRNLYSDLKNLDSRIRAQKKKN
# Sequence of UniProt Q9BVS4 (Q9BVS4 whole entry, looked up): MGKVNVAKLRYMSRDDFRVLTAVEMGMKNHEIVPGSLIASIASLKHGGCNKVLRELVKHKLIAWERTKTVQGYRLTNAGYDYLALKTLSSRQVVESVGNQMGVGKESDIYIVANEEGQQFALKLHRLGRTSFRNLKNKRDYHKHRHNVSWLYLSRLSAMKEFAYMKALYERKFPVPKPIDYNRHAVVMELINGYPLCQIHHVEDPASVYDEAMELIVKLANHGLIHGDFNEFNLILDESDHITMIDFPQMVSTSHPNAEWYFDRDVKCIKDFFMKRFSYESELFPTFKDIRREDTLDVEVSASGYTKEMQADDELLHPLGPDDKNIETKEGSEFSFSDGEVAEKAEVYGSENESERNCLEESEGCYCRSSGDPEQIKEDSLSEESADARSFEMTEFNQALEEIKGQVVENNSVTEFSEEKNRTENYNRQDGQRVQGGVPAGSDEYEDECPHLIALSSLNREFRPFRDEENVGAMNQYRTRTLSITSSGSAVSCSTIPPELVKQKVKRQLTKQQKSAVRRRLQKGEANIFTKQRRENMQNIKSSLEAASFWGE
# Sequence of UniProt Q04864 (Q04864 whole entry, looked up): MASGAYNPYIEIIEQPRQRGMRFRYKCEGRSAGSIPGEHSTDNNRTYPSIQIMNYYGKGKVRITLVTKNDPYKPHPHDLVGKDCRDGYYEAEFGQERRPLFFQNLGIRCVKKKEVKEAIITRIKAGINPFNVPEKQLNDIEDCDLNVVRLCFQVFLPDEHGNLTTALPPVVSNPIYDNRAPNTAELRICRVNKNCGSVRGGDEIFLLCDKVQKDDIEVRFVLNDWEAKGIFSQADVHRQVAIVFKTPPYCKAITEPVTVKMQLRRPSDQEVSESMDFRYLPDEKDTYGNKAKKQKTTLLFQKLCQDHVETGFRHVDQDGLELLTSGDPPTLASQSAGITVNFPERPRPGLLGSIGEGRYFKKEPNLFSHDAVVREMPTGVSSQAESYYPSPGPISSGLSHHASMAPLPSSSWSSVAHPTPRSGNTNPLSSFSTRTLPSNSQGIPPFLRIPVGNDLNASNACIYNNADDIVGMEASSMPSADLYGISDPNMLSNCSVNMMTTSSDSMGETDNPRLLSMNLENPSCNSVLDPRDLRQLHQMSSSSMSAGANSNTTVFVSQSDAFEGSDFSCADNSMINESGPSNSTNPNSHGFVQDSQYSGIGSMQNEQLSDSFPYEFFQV
# Sequence of UniProt P43003 (P43003 whole entry, looked up): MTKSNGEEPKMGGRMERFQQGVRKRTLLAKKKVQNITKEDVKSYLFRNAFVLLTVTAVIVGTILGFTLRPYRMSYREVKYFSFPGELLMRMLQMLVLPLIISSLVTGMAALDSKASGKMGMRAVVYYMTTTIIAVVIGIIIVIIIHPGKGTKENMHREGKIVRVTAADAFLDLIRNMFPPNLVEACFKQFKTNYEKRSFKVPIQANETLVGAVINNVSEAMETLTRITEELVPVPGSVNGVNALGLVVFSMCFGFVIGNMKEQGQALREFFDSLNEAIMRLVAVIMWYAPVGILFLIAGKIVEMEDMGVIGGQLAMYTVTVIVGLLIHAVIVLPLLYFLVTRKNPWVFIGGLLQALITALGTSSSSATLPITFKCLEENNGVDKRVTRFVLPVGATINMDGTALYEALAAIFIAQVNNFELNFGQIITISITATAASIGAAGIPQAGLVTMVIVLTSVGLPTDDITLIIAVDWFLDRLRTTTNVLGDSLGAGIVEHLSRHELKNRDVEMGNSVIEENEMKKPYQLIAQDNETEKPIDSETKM
# Sequence of UniProt Q8N0T1 (Q8N0T1 whole entry, looked up): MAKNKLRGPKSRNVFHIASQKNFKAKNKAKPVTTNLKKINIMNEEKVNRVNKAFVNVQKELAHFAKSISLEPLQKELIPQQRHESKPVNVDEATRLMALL
row,Target,log2 fold change
1,RPS3 (UniProt P23396),-0.118 (inactive)
2,RNF167 (UniProt Q9H6Y7),-0.011 (inactive)
3,SEC24A (UniProt O95486),0.02 (inactive)
4,RSRC1 (UniProt Q96IZ7),-0.019 (inactive)
5,RB1CC1 (UniProt Q8TDY2),0.096 (inactive)
6,RBM39 (UniProt Q14498),-0.004 (inactive)
7,RCC1 isoform 2 (UniProt P18754),0.096 (inactive)
8,RPS6KA3 (UniProt P51812),0.05 (inactive)
9,RDH10 (UniProt Q8IZV5),0.08 (inactive)
10,RNF220 (UniProt Q5VTB9),0.072 (inactive)
11,RAP2C (UniProt Q9Y3L5),0.055 (inactive)
12,RAD51 (UniProt Q06609),0.142 (inactive)
13,RRP9 (UniProt O43818),-0.136 (inactive)
14,SEH1L isoform 1 (UniProt Q96EE3),0.06 (inactive)
15,RAPGEF4 (UniProt Q8WZA2),0.152 (inactive)
16,RIOK2 (UniProt Q9BVS4),-0.038 (inactive)
17,SHROOM2 (UniProt Q13796),0.102 (inactive)
18,RPS25 (UniProt P62851),-0.166 (inactive)
19,SCYL3 isoform 2 (UniProt Q8IZE3),-0.006 (inactive)

row,Target,log2 fold change
1,SACM1L (UniProt Q9NTJ5),0.048 (inactive)
2,ROCK2 (UniProt O75116),0.003 (inactive)
3,RBIS (UniProt Q8N0T1),-0.034 (inactive)
4,RALY (UniProt Q9UKM9),-0.379 (inactive)
5,RNF2 (UniProt Q99496),0.014 (inactive)
6,REL (UniProt Q04864),0.048 (inactive)
7,RPS6KA1 isoform 2 (UniProt Q15418),0.048 (inactive)
8,SLC1A3 (UniProt P43003),0.003 (inactive)
9,RPAIN isoform 8 (UniProt Q86UA6),0.057 (inactive)
10,RAB9A (UniProt P51151),0.088 (inactive)
11,RELA (UniProt Q04206),0.056 (inactive)
12,RPS5 (UniProt P46782),-0.144 (inactive)
13,RETSAT (UniProt Q6NUM9),0.114 (inactive)
14,SAMSN1 isoform 3 (UniProt Q9NSI8),0.014 (inactive)
15,SH3GL1 (UniProt Q99961),0 (inactive)
16,RGS10 (UniProt O43665),0.042 (inactive)
17,SCG3 (UniProt Q8WXD2),0.034 (inactive)
18,SAAL1 (UniProt Q96ER3),0.03 (inactive)
